# Reference: PubChem BioAssay (NCI)
# Compounds without any hit were thinned out: in the full panel of roughly 79,000, 15% have a hit. A number with no mark means an inactive call. The source made the active and inactive calls. Cut-off read from the data, not from the text of the source: active = growth inhibition above about 70%; inactive = the rest.
# Tests used:
# [1] = NCI Yeast Anticancer Drug Screen. Data for the rad52 strain (AID 147);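 note: 0% = growth of vehicle-treated control cultures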; settings: S. cerevisiae rad52 mutant growth inhibition, hits give high values
# How it was run: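 The repair-mutant yeast strain was incubated with compounds, then growth was read and inhibition derived relative to vehicle.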
# [2] = NCI Yeast Anticancer Drug Screen. Data for the wt1 strain (AID 149);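 note: 0% = growth of vehicle-treated wt1 cultures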; settings: S. cerevisiae wt1 strain (SPY 50644) growth inhibition, hits give high values
# How it was run: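 Compounds are added to wt1 yeast cultures. Growth is then measured. Inhibition is expressed relative to vehicle-treated controls.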
# [3] = NCI Yeast Anticancer Drug Screen. Data for the rad50EPP+ strain (AID 151);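 note: 0% = growth of vehicle-treated control cultures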; settings: S. cerevisiae rad50 mutant strain, hits give high values
# How it was run: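 Vehicle-normalised growth inhibition; rad50EPP+ yeast strain, altered in DNA damage repair, compound-treated.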
# [4] = NCI Yeast Anticancer Drug Screen. Data for the mgt1 strain (AID 153); settings: S. cerevisiae mgt1 mutant growth inhibition, hits give high values
# How it was run: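 Vehicle-normalized growth inhibition is determined in mgt1 yeast, a strain selected for a defined alteration in DNA repair or cell cycle control.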
# [5] = NCI Yeast Anticancer Drug Screen. Data for the rad50 strain (AID 155);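 note: 0% = growth of vehicle-only cultures of the same strain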; settings: S. cerevisiae rad50 strain growth inhibition, hits give high values
# How it was run: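 Inhibition values express reduced yeast growth in compound-treated cultures relative to vehicle-treated controls.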
# [6] = NCI Yeast Anticancer Drug Screen. Data for the mec2-1 strain (AID 157); settings: S. cerevisiae mec2-1 strain, hits give high values
# How it was run: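 Mutant yeast (mec2-1) grown with compound; growth inhibition relative to vehicle control reported.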
# [7] = NCI Yeast Anticancer Drug Screen. Data for the rad14 strain (AID 159);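 note: 0% = growth of vehicle-treated control cultures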; settings: S. cerevisiae rad14 strain growth inhibition, hits give high values
# How it was run: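 A mutant yeast strain defective in DNA damage repair is treated with compound; inhibition of its growth is scored against untreated, vehicle-exposed cultures.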
# [8] = NCI Yeast Anticancer Drug Screen. Data for the sgs1 mgt1 strain (AID 161);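 note: 0% = growth of cultures given vehicle only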; settings: S. cerevisiae sgs1 mgt1 strain, hits give high values
# How it was run: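 Percent growth inhibition was derived by comparing compound-exposed mutant yeast with vehicle-exposed cultures. The strain carries alterations in DNA damage repair.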
# [9] = NCI Yeast Anticancer Drug Screen. Data for the cln2 rad14 strain (AID 165);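 note: 0% = growth equal to vehicle treated cultures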; settings: S. cerevisiae cln2 rad14 strain, hits give high values
# How it was run: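 Readout is yeast growth inhibition versus vehicle-treated controls, using a strain with cln2 and rad14 alterations exposed to compound.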
# [10] = NCI Yeast Anticancer Drug Screen. Data for the bub3 strain (AID 167); settings: S. cerevisiae bub3 mutant strain, hits give high values
# How it was run: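 Steps: expose the mutant yeast strain to compound; grow alongside vehicle-treated cultures; measure growth; express inhibition against the vehicle cultures.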
# [11] = NCI Yeast Anticancer Drug Screen. Data for the wt2 strain (AID 169);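 note: 0% = growth of vehicle-treated yeast cultures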; settings: S. cerevisiae wt2 strain growth inhibition, hits give high values
# How it was run: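 Against vehicle-treated controls, the growth of yeast exposed to each compound was compared, and the inhibition was recorded.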
# [12] = NCI Yeast Anticancer Drug Screen. Data for the mlh1 strain (AID 171);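 note: 0% = growth of vehicle-treated control cultures of the same strain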; settings: S. cerevisiae mlh1 strain growth inhibition, hits give high values
# How it was run: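 Measured: yeast growth. Reference: vehicle-treated controls. Organism: strain with a defined alteration affecting DNA damage repair or cell cycle control, treated with compound.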
# [13] = NCI Yeast Anticancer Drug Screen. Data for the sgs1 strain (AID 173);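 note: 0% = growth of vehicle-only control cultures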; settings: S. cerevisiae sgs1 mutant, hits give high values
# How it was run: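 Each compound was added to cultures of the altered yeast strain. Growth was recorded, and inhibition was derived by comparison with vehicle controls.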
# [14] = NCI Yeast Anticancer Drug Screen. Data for the mlh1 rad18 strain (AID 175); settings: S. cerevisiae mlh1 rad18 strain growth inhibition, hits give high values
# How it was run: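 Genetically defined yeast (DNA repair-deficient) exposed to compounds; growth inhibition determined relative to vehicle.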
# [15] = NCI Yeast Anticancer Drug Screen. Data for the rad18 strain (AID 177); settings: S. cerevisiae rad18 mutant growth inhibition, hits give high values
# How it was run: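 Vehicle-treated cultures served as the baseline for scoring compound-induced growth inhibition in DNA-repair-mutant yeast.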
# [16] = at 5.0 µM (retest, dose inferred, filed as 0.5)
# [17] = at 50.0 µM (retest, dose inferred, filed as 5.0)
structure (smiles),measurement,setting,value
CCCN=Cc1cc(Cc2ccc(O)c(C=NCCC)c2)ccc1O,growth inhibition,[1]; at 1.2 µM,70% (active)
same,growth inhibition,[1]; at 3.7 µM,95% (active)
same,growth inhibition,[1]; at 11.0 µM,98% (active)
same,growth inhibition,[1]; at 33.0 µM,98% (active)
same,growth inhibition,[1]; at 100.0 µM,97% (active)
same,growth inhibition,[2]; at 1.2 µM,64%
same,growth inhibition,[2]; at 3.7 µM,97% (active)
same,growth inhibition,[2]; at 11.0 µM,98% (active)
same,growth inhibition,[2]; at 33.0 µM,99% (active)
same,growth inhibition,[2]; at 100.0 µM,99% (active)
same,growth inhibition,[3]; at 1.2 µM,27%
same,growth inhibition,[3]; at 3.7 µM,85% (active)
same,growth inhibition,[3]; at 11.0 µM,96% (active)
same,growth inhibition,[3]; at 33.0 µM,98% (active)
same,growth inhibition,[3]; at 100.0 µM,99% (active)
same,growth inhibition,[4]; at 1.2 µM,45%
same,growth inhibition,[4]; at 3.7 µM,97% (active)
same,growth inhibition,[4]; at 11.0 µM,99% (active)
same,growth inhibition,[4]; at 33.0 µM,98% (active)
same,growth inhibition,[4]; at 100.0 µM,97% (active)
same,growth inhibition,[5]; at 1.2 µM,70% (active)
same,growth inhibition,[5]; at 3.7 µM,97% (active)
same,growth inhibition,[5]; [16],93% (active)
same,growth inhibition,[5]; at 11.0 µM,99% (active)
same,growth inhibition,[5]; at 33.0 µM,99% (active)
same,growth inhibition,[5]; [17],99% (active)
same,growth inhibition,[5]; at 50.0 µM,91% (active)
same,growth inhibition,[5]; at 100.0 µM,98% (active)
same,growth inhibition,[6]; at 1.2 µM,92% (active)
same,growth inhibition,[6]; at 3.7 µM,98% (active)
same,growth inhibition,[6]; [16],99% (active)
same,growth inhibition,[6]; at 11.0 µM,99% (active)
same,growth inhibition,[6]; at 33.0 µM,98% (active)
same,growth inhibition,[6]; [17],99% (active)
same,growth inhibition,[6]; at 50.0 µM,91.5% (active)
same,growth inhibition,[6]; at 100.0 µM,98% (active)
same,growth inhibition,[7]; at 1.2 µM,57%
same,growth inhibition,[7]; at 3.7 µM,97% (active)
same,growth inhibition,[7]; at 11.0 µM,98% (active)
same,growth inhibition,[7]; at 33.0 µM,99% (active)
same,growth inhibition,[7]; at 100.0 µM,98% (active)
same,growth inhibition,[8]; [16],-15%
same,growth inhibition,[8]; [17],-85%
same,growth inhibition,[8]; at 50.0 µM,92.2% (active)
same,growth inhibition,[9]; [16],-41%
same,growth inhibition,[9]; [17],-84%
same,growth inhibition,[9]; at 50.0 µM,91.4% (active)
same,growth inhibition,[10]; at 1.2 µM,64%
same,growth inhibition,[10]; at 3.7 µM,95% (active)
same,growth inhibition,[10]; [16],-49%
same,growth inhibition,[10]; at 11.0 µM,98% (active)
same,growth inhibition,[10]; at 33.0 µM,98% (active)
same,growth inhibition,[10]; [17],-86%
same,growth inhibition,[10]; at 50.0 µM,90.8% (active)
same,growth inhibition,[10]; at 100.0 µM,97% (active)
same,growth inhibition,[11]; at 1.2 µM,29%
same,growth inhibition,[11]; at 3.7 µM,98% (active)
same,growth inhibition,[11]; at 11.0 µM,99% (active)
same,growth inhibition,[11]; at 33.0 µM,99% (active)
same,growth inhibition,[11]; at 100.0 µM,98% (active)
same,growth inhibition,[12]; at 1.2 µM,60%
same,growth inhibition,[12]; at 3.7 µM,96% (active)
same,growth inhibition,[12]; at 11.0 µM,98% (active)
same,growth inhibition,[12]; at 33.0 µM,98% (active)
same,growth inhibition,[12]; at 100.0 µM,96% (active)
same,growth inhibition,[13]; at 1.2 µM,58%
same,growth inhibition,[13]; at 3.7 µM,89% (active)
same,growth inhibition,[13]; at 11.0 µM,98% (active)
same,growth inhibition,[13]; at 33.0 µM,98% (active)
same,growth inhibition,[13]; at 100.0 µM,97% (active)
same,growth inhibition,[14]; [16],98% (active)
same,growth inhibition,[14]; [17],99% (active)
same,growth inhibition,[14]; at 50.0 µM,89.3% (active)
same,growth inhibition,[15]; at 1.2 µM,45%
same,growth inhibition,[15]; at 3.7 µM,95% (active)
same,growth inhibition,[15]; at 11.0 µM,98% (active)
same,growth inhibition,[15]; at 33.0 µM,99% (active)
same,growth inhibition,[15]; at 100.0 µM,99% (active)
